Molecules are shown by their SMILES. Hit rate of the full screen: of about 340,000 compounds, about 1,000 (0.29%) were called active. Only a sample is shown. Entries with a potency or affinity are not part of this list. A number with no mark means an inactive call. Cut-off read from the data, not from the text of the source: inconclusive = inhibition above about 27% without an active follow-up result; inactive = below that.

The values that follow come from PubChem BioAssay AID504329 (Southern Research Specialized Biocontainment Screening …, 2011).

This experiment is described as follows: H1N1 influenza NS1A inhibitors, functional cell based assay (AID 504329). Conditions: percent inhibition, at 12.5 µM, active compounds read high.
Consider `CCc1nc2ccccc2n1Cc1cc(=O)n2cc(C)ccc2n1`, for which the inhibition was -1.64%. Consider `CCOc1ccc(NC(=S)N2CCN(S(=O)(=O)c3ccccc3)CC2)cc1`, for which the inhibition is 24.8%. For the molecule `CC(C)(C)c1nnc(N/N=C/c2ccc(O)cc2)n(N)c1=O`, the inhibition is 6.15%.

Take `CC(C)(C)c1nnc(N/N=C/c2ccccc2)n(N)c1=O`: the inhibition is -3.79%.

Turning to `CC(C)(C)c1nnc(N/N=C/c2ccc(Br)cc2)n(N)c1=O`, the inhibition was -5.94%. Regarding `Cc1nnc(N/N=C/c2ccccc2O)n1N`, the inhibition was 9.93%. As to `CCc1nnc(N/N=C/c2cc(C)c(C)cc2C)n1N`, the inhibition is -3.56%. Turning to `CCc1nnc(N/N=C/c2ccccc2F)n1N`, the inhibition was -9%. Turning to `Cc1ccc(CN2CCC(n3nccc3NC(=O)CCOc3ccccc3)CC2)cc1C`, the inhibition is -4.94%. As to `CCN1CCN(C(c2cc(OC)ccc2OC)c2nnnn2Cc2ccccc2)CC1` (stereo not given), the inhibition is -5.45%. In the case of `Cc1cn(CC(=O)NCc2ccc3c(c2)OCO3)c(=O)[nH]c1=O` it was 0.05%; in that of `Cc1ccc(C(=O)COC(=O)CNC(=O)c2cccs2)cc1C`, 3.9%. In the case of `Cc1ccc(CS(=O)Cc2ccc(C(=O)NCCc3ccccc3)o2)cc1` (stereo not given) it was 3.5%. For `COc1ccc(N2CCN(C(=O)c3c(C)nn(-c4ccccc4)c3C)CC2)cc1` the value was 1.11%; for `COc1ccc(C(=O)Nc2ccc(Cl)cc2C(=O)N2CCCC(C)C2)cc1OC` (stereo not given), -10.1%. For the molecule `O=S1(=O)[C@H]2CC3O[C@]2(C[C@@H]3c2ccc(F)cc2)CN1Cc1ccc(Cl)cc1`, the inhibition is -1.02%. For the molecule `COc1cc(C(=O)NC2CCN(Cc3nnnn3Cc3cccs3)CC2)cc(OC)c1OC`, the inhibition is -19%. As to `CCCNc1ncnc2onc(C)c12`, the inhibition is -5.28%. `Oc1cc(Nc2ccccc2)cc2cccnc12`: the inhibition was 3.79%. As for `Clc1cnc(Nc2cccnc2)c(Cl)c1`, the inhibition was -6.41%. In the case of `Oc1cc(NCc2ccc(F)cc2)cc2cccnc12` it was -7.28%; in that of `c1ccc(-c2csc(Nc3cccnc3)n2)nc1`, 14.1%. In the case of `O=C(Nc1ccncc1)c1cc2ccccc2cc1O`, the inhibition is -5.8%. For the molecule `Oc1cc(NCc2ccc(Cl)cc2)cc2cccnc12`, the inhibition was -7.85%. For `CC(=O)c1ccccc1OCC(O)CN1CCN(c2ccccn2)CC1` (stereo not given) the value was -18.6%; for `CCOc1ccccc1N(CC(=O)Nc1ccccc1C(=O)N1CCOCC1)S(C)(=O)=O`, -12.1%; for `COC(=O)c1ccccc1NC(=O)Nc1cccnc1`, -5.77%.

Take `CCOP(=O)(OCC)C(NC(=O)Nc1ccc(Cl)cc1)C(N)=O` (stereo not given): the inhibition was -4.5%.

In the case of `COc1cccc2cc(C(=O)NCC3CCCO3)c(=O)oc12` (stereo not given), the inhibition was 6.96%.

Take `COc1ccc(/C(O)=C2\C(=O)C(=O)N(CCN3CCOCC3)C2c2ccccc2OC)cc1` (stereo not given): the inhibition was -5.93%. For `CCc1cccc(NC(=O)CSCc2cc(=O)[nH][nH]2)c1`, the inhibition was 4.49%. In the case of `Cc1cnc(-n2c(=S)[nH]c3ccccc3c2=O)s1` it was -7.74%; in that of `O=C(NCc1cc(C(F)(F)F)ccc1F)C1CCC(=O)N(C2CC2)C1` (stereo not given), -6.88%. In the case of `Nc1ccc(N2CCN(c3ccc(F)cc3)CC2)cc1`, the inhibition was -1.58%.

On to `CCN1CCN(c2ccc(N)cc2)CC1`, for which the inhibition was 11.3%.

Regarding `N#Cc1ccc(C(=O)Nc2cc(C3CC3)nn2-c2ccccc2)cc1`, the inhibition was -9.27%. Take `CC[n+]1c(C)sc2c3ccsc3ccc21`: the inhibition was 2.89%. Take `Cn1c(SCC(=O)Nc2ccc(C(N)=O)cc2)nc2c(c1=O)SCC2`: the inhibition is -1.68%. As to `Oc1ccccc1N=Nc1ccccc1O`, the inhibition was 21.9%.

In the case of `Oc1ccccc1N=N/C(=N/Nc1ccccc1O)c1ccccc1`, the inhibition is -1.57%. Consider `CC(=O)NC1C(Oc2ccccc2C)OC2COC(c3ccco3)OC2C1O` (stereo not given), for which the inhibition was -4.4%. Consider `Cc1ccn(CC(=O)N2CCCC(C(=O)c3cccc4ccccc34)C2)n1` (stereo not given), for which the inhibition was 1.06%. As to `Cc1ccc(N2CC(C(=O)N3CCC(C(=O)NCCCOC(C)C)CC3)CC2=O)cc1` (stereo not given), the inhibition is -11.9%. For `O=C(COc1ccc(F)cc1)N/N=C/c1cccc2cccnc12` the value was -1.12%; for `COc1cccc(/C=N/NC(=O)COc2cccc3cccnc23)c1O`, -3.74%; for `COc1ccc(OCC(=O)N/N=C/c2cccc3cccnc23)cc1`, 27.8%. For `Cc1ccccc1OCC(=O)N/N=C/c1cccc2cccnc12` the value was 11.7%.

In the case of `Cc1ccc(C(F)(F)F)cc1NC(N)=S`, the inhibition was 5.01%. In the case of `Nn1cnnc1N/N=C/c1ccc(Cl)cc1Cl` it was -12.4%; in that of `COc1ccc(/C=N/Nc2nncn2N)cc1Br`, 9.22%. With `Cc1ccc(N(C)S(=O)(=O)c2ccc3[nH]cc(C(=O)NCCCN4CCOCC4)c(=O)c3c2)cc1C`, the inhibition was 4.79%. With `Cc1cc(=O)[nH]c(N/N=C/c2ccccc2C(F)(F)F)n1`, the inhibition was -5.35%. Take `Nc1ccc(N=Nc2ccccc2)c2ccccc12`: the inhibition is -3.26%.

For the molecule `Nc1ccc(N=Nc2ccccc2)c(N)n1`, the inhibition is 18%. With `COCCn1c(CN2CC(C)CC(C)C2)nc2c1c(=O)n(C)c(=O)n2C` (stereo not given), the inhibition was 3.18%.

For `CN(C)c1ccc(/C=C/c2nc3ccccc3s2)cc1`, the inhibition was -0.93%.

`CN(C)c1ccc(/C=C/c2cc[n+](C)cc2)cc1`: the inhibition is 7.63%.

Take `CC[n+]1c(/C=C/N(C)c2ccccc2)sc2ccc(Cl)cc21`: the inhibition is 0.72%.

With `CC[n+]1c(/C=C/C=C/N(C(C)=O)c2ccccc2)sc2ccccc21`, the inhibition was 25.6%.

For the molecule `CCOc1nc(SCCOc2ccccc2)nc(N(C)C)n1`, the inhibition is 21.4%. For the molecule `COc1ccc(NS(=O)(=O)c2cccc(C(=O)N/N=C(\C)c3ccncc3)c2)cc1`, the inhibition is -5.23%. Consider `Oc1c(Cl)cc(Cl)c2cccnc12`, for which the inhibition is -14.4%.

As to `O=Cc1ccc2ccc3cccnc3c2n1`, the inhibition is 9.05%. Regarding `Cc1ccc2ccc3ccc(C)nc3c2n1`, the inhibition was -7.29%. Consider `Clc1cc2cccnc2c2ccccc12`, for which the inhibition was -7.93%. For the molecule `c1cnc2c(c1)ccc1ncccc12`, the inhibition was -2.85%. Consider `Cc1ccc2cccnc2c1N`, for which the inhibition was -4.2%. For `Clc1ccc2ccc3cccnc3c2n1` the value was -25.7%; for `O=S1(=O)NC(=NCCc2ccccn2)c2ccccc21`, -4.92%. In the case of `CCc1cc(C(=O)N2CCCC(N3CCN(c4cccc(C(F)(F)F)c4)CC3)C2)n(C)n1` (stereo not given), the inhibition was -0.25%.

As to `CCO/C=C/C(O)(CNC(=O)COc1ccccc1F)C(F)(F)F` (stereo not given), the inhibition is -0.96%.

With `Cc1ccc(S(=O)(=O)N2CCN(S(=O)(=O)N3CCC(C)CC3)CC2)cc1C`, the inhibition was 2.71%. For `CC(=O)Nc1nnc(SCC(=O)N2CCc3ccccc32)s1`, the inhibition is -6.4%. Regarding `O=C(NNc1ccc(-c2csnn2)cc1)c1ccccc1C(F)(F)F`, the inhibition is -23.8%. As for `CC1=C(C(=O)Nc2cc(C(=O)N3CCN(c4cccc(C)c4C)CC3)ccc2C)SCCO1`, the inhibition is 8.75%.

Regarding `Cc1cccc(NC2=C(NC(=O)c3ccccc3)C(=O)c3ccccc3C2=O)c1`, the inhibition is 28.6%. `O=C(NC1=C(Nc2ccc(F)cc2)C(=O)c2ccccc2C1=O)c1ccc(Cl)cc1`: the inhibition is -4.19%. As to `O=C(NC1=C(Nc2ccc(Cl)cc2)C(=O)c2ccccc2C1=O)c1ccccc1`, the inhibition is 12.2%.

For the molecule `CN(C1=C(NC(=O)c2ccccc2)C(=O)c2ccccc2C1=O)C1CCS(=O)(=O)C1` (stereo not given), the inhibition was 4.18%.

On to `COc1ccc(NC(=O)CN2CCN(CC(=O)Nc3ccccc3Cl)CC2)cc1Cl`, for which the inhibition is 3.53%. As to `COc1cccc(CC(CC(=O)O)C(=O)Nc2cc(C)ccc2C)c1` (stereo not given), the inhibition was 2.74%.

On to `CN1C(=O)/C(=C2\SC(=S)N(NC(=O)c3cccnc3)C2=O)c2ccccc21`, for which the inhibition was 6.82%. For `O=C(CNC(=O)c1ccco1)N/N=C/c1c[nH]c2ccccc12` the value was -1%; for `COC(=O)C(=NNc1c(C)n(C)n(-c2ccccc2)c1=O)C(=O)OC`, -4.26%. As to `Cc1c(NN=C(C#N)C#N)c(=O)n(-c2ccccc2)n1C`, the inhibition was -11.5%. For the molecule `Cc1c(NP(=O)(c2ccc(Br)cc2)c2ccc(Br)cc2)c(=O)n(-c2ccccc2)n1C`, the inhibition is -4.88%. For `Cc1c(NS(=O)(=O)c2ccc(Br)cc2)c(=O)n(-c2ccccc2)n1C` the value was -8.19%; for `C=CCSC(=S)Nc1c(C)n(C)n(-c2ccccc2)c1=O`, -2.87%. As for `Cc1c(NC(C)C)c(=O)n(-c2ccccc2)n1C`, the inhibition was -3.1%. For `CCS(=O)(=O)Nc1c(C)n(C)n(-c2ccccc2)c1=O`, the inhibition is -2.8%. `Cc1c(C=C2C(=O)NC(=O)NC2=O)c(=O)n(-c2ccccc2)n1C`: the inhibition was -5.56%. In the case of `CCN(C(=O)COC(=O)CNS(=O)(=O)c1ccc2ccccc2c1)C1CCCCC1`, the inhibition is -3.12%. For `CCn1c(=O)[nH]c(=O)c2c(N)c(C(=O)c3ccccc3OC)sc21` the value was 14.2%. `CCC(CC)CN1CCC(CN2C(=O)C(=O)NC[C@@H]2[C@@H](C)CC)CC1`: the inhibition was -5.8%. In the case of `CC(=O)c1cccc(NC(=O)C2CCN(C(=O)c3cccs3)CC2)c1`, the inhibition was -11.1%. For `Cc1ccc(SCC(=O)OCC(=O)Nc2ccc3[nH]c(=O)[nH]c3c2)cc1C`, the inhibition was -0.9%. Consider `COc1ccccc1NC(=O)/C(=C\c1cccs1)NC(=O)c1ccco1`, for which the inhibition is 2.01%. Turning to `COc1ccc2c(COC(=O)CC3Sc4ccccc4NC3=O)cc(=O)oc2c1` (stereo not given), the inhibition was -3.14%. As for `Cc1c(NC(=O)NCc2ccccc2)c(=O)n(-c2ccccc2)n1C`, the inhibition is 0.65%.

`Cc1c(NC(=O)CN2C(=O)C(=O)N(Cc3ccccc3)C2=O)c(=O)n(-c2ccccc2)n1C`: the inhibition is -4.35%.

In general, inhibition refers to the change of the read-out against control, counted positive when it falls.
